# Test results: PubChem BioAssay (NCI)
# The panel holds about 83,000 compounds, 20% with a hit somewhere; the sample as a whole holds those more often.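 Assay: single dose, 48 h. Readout: percent growth (0 = no net growth; negative = cell death). Active: <10.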 Unmarked numbers belong to inactive results. Active and inactive are the calls of the source.
# Test system: UO-31 renal
# Experiment: NCI-60 one-dose screen, 48 h (100 = growth as untreated, 0 = no growth, -100 = all killed)
# Conditions: 10 µM unless noted
row,SMILES,growth
1,O=C1Nc2ccccc2/C1=N/N=C/c1c[nH]c2ccccc12,26.4%
2,Cc1nc2ccc(C(=O)NCc3cc(C(=O)O)c(C)o3)cc2nc1C,82.8%
3,Cc1ccc(S(=O)(=O)NN/C(N)=N\S(=O)(=O)c2cc(C)c(Cl)cc2SCc2ccccc2)cc1,77.9%
4,COc1ccc(-c2nnc(SCC(=O)NC3=NN=C(c4ccccc4)CS3)o2)cc1,88.1%
5,Cn1ncc2c(Nc3ccc(Br)cc3)nc(Nc3ccc(Br)cc3)nc21,68.3%
6,Cc1cn(C2CCCCC2)c(=O)[nH]c1=O,99.8%
7,Cl.Fc1c[c-]c(-c2ccccn2)c(F)c1.[Pt].c1ccc(P(c2ccccc2)C([PH+](c2ccccc2)c2ccccc2)[PH+](c2ccccc2)c2ccccc2)cc1,-5.69% (active)
8,N=C(N)c1ccc(-c2ccc(-c3ccc(Cl)c(Cl)c3)o2)cc1,-69.1% (active)
9,Cc1cc(=O)c2cc3nc(-c4cccnc4)oc3c(Br)c2o1,106%
10,C=C1C(=O)O[C@H]2[C@H]1CC/C(COC(=O)/C=C/C(=O)NCc1ccc(Cn3c(=O)sn(-c4ccccc4)c3=O)cc1)=C\CC[C@@]1(C)O[C@@H]21,17.9%
11,Cc1ccc(/C=C(\C#N)n2nnc3cc(Cl)c(Cl)cc32)cc1,0.755% (active)
12,N=C(N)c1ccc(-c2ccc(-c3ccc(Cl)c(Cl)c3)o2)nc1,-92% (active)
13,COc1ccccc1C(=O)NC(=S)Nc1ccc(-c2nc3ccccc3[nH]2)cc1,28.5%
14,COC(=O)c1ccc2oc(NC(=O)c3ccc(N4CCOCC4)c([N+](=O)[O-])c3)nc2c1,75.4%
15,COC(=O)c1ccc(CSc2nnc(-c3ccncc3)o2)cc1,79.7%
16,N#C/C(=C\c1ccc2c(c1)OCO2)n1nnc2ccccc21,11.9%
17,O=C(NC(=S)Nc1ccc(-c2nc3ccccc3[nH]2)cc1)c1ccc2ccccc2c1,-84.4% (active)
18,COc1cc2c(c(OC)c1OC)C(=O)/C(=C/c1cc(C)c(O)c(C)c1)S2,33%
19,COc1ccc(-c2cc(-c3ccc(Nc4nc(Nc5ccccc5)nc(Nc5ccc(Cl)cc5)n4)cc3)nc(N)c2C#N)cc1,-71.5% (active)
20,Cc1c(Cl)cccc1NS(=O)(=O)c1ccccc1,90.4%

row,SMILES,growth
1,CCn1c(Sc2nnc(NC(C)=O)s2)nc2c1c(=O)n(C)c(=O)n2C,83.5%
2,NS(=O)(=O)c1cn(-c2ncnc3nc[nH]c23)ccc1=O,78.2%
3,CN1C(=O)CCC(N2C(=O)c3cccc(NCCOCCOCCNC(=O)c4cc5c(o4)C(=O)c4ccccc4C5=O)c3C2=O)C1=O (centres undefined),-52.6% (active)
4,COc1ccc(Nc2ncc(Br)c(NCCCNC(=O)C3CCC3)n2)cc1,-19.8% (active)
5,COc1ccccc1NC(=O)Nc1ccc(-c2nc3ccccc3o2)cc1,94.5%
6,N#C/C=C(\c1ccc([N+](=O)[O-])cc1)n1nnc2cc(Cl)c(Cl)cc21,-70.9% (active)
7,O=C(c1ccccc1)c1ccc(N2C(=O)C3C4c5ccccc5C(/C=C/C(=O)c5ccccn5)(c5ccccc54)C3C2=O)cc1 (centres undefined),-37.4% (active)
8,Cc1cc(-c2ccc(N(C)C)cc2)c2sc(=O)[nH]c2n1,55.3%
9,N#Cc1c(NC(=O)c2ccccc2I)sc2c1CCCC2,58.1%
10,C[C@@H]1CC[C@@H]2[C@@H]1[C@H](OC(=O)/C=C/c1ccccc1)[C@]1(CCCOCCOCCOCCOC(=O)CCCC[C@@H]3SC[C@@H]4NC(=O)N[C@@H]43)C[C@@H](OC(=O)CO)[C@@]2(C)O1,83.1%
11,CCn1c(Sc2nnc(NC(=O)CCN3CCCC3)s2)nc2c1c(=O)n(C)c(=O)n2C,88.7%
12,Cl.Fc1c[c-]c(-c2ccccn2)c(F)c1.[Pt].c1ccc([PH+](C[PH+](c2ccccc2)c2ccccc2)c2ccccc2)cc1,-93.2% (active)
13,CCCCCCCC/C=C/CCCCCCCC1=NCC[N+]1(CCO)CCO,65.4%
14,CCOC(=O)N1CCc2c(sc3c2C(=O)N[C@H](c2ccc(OC)cc2)N3)C1,87.6%
15,CCOc1ccc(-c2nc3ccc(-c4nc5ccc(N6CCN(C)CC6)cc5[nH]4)cc3[nH]2)cc1OCC,98.6%
16,O=C(NCCN1CCC(O)CC1)c1cc2c(o1)C(=O)c1ccccc1C2=O,-98.9% (active)
17,Cl.Fc1c[c-]c(-c2ccccn2)c(F)c1.[Pt].c1ccc([PH+](c2ccccc2)c2ccccc2[PH+](c2ccccc2)c2ccccc2)cc1,-98.8% (active)
18,O=C(NCCOCCOCCOCCNC(=O)c1cc2c(o1)C(=O)c1ccccc1C2=O)NC12CC3CC(CC(C3)C1)C2,-59% (active)
19,COc1ccc(/C=C(\C#N)n2nnc3ccccc32)cc1,33.2%
